Measured values taken from PubChem BioAssay AID624263 (National Center for Advancing Translational Sciences (NCATS), 2012).
The whole screen tested about 410,000 compounds, of which about 820 (0.2%) were called active. About 2% were inconclusive and are not listed. This excerpt belongs to a sample that is enriched for actives. Values without a mark were called inactive. The call rests on the fitted dose curve; in most records, active means well fitted activation curve with a large enough effect; inconclusive means small, poorly fitted or top-dose-only effect; inactive means flat fitted curve, though single readings scatter; cell line not stated here.

Test: A Quantitative High throughput Screen to Identify Chemical Modulators of PINK1 Expression; further: nearly all actives have a fitted effect of over 65% in size; on activation (PINK1 increase): % of control where 0% means no effect
Conditions: PINK1 immunofluorescence, high-content cytometry, 24 h; series mostly up to 76.6 µM; activation (PINK1 increase): at the top concentration
Procedure, shortened: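 A stable cell line was treated with compounds at 5 concentrations for 24 hours, with CCCP as control. PINK1 levels and mitochondrial localization were measured by immunofluorescence with mitochondrial, cell and nuclear markers after fixation, read by laser-scanning cytometry.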
Potency means the concentration at half of the fitted maximal effect.

SMILES | activation (PINK1 increase) [%] | Potency
CC(/C=C/c1ccco1)=N/NC(=O)C1COc2ccccc2O1 (centres undefined) | 9.76 | –
O=C(NCC1Cc2cc(F)cc(-c3cnccn3)c2O1)C1COc2ccccc2O1 (centres undefined) | 0.603 | –
C(=Nc1ccc(/C=C/c2ccnc3ccccc23)cc1)Nc1ccc(/C=C/c2ccnc3ccccc23)cc1 | -0.124 | –
CCCCn1c(SCC(=O)N2CCOCC2)nc2c1c(=O)n(C)c(=O)n2C | 2.85 | –
O=C(N/N=C/c1sc(N2CCCCC2)nc1-c1cccs1)c1cccnc1 | – | 20 µM (active)
OCC(O)C(O)C(O)C(O)C=Nc1ccc(/C=C/c2ccnc3ccccc23)cc1 (centres undefined) | 0.535 | –
COC(=O)c1ccccc1C(=O)NCc1nc(N2CCCC2)c2cccc(C)c2n1 | -0.339 | –
OC(COc1ccc(F)cc1Cl)CN1CCc2ccccc2C1 (centres undefined) | 1.72 | –
COC(=O)C1CCCCN1Cc1ccc2c(c1)CN(Cc1cc(OC)c3c(c1)OCO3)CCO2 (centres undefined) | 0.531 | –
CCC1(C2CCN(C(=O)c3cccc(F)c3F)CC2)NC(=O)N(CCc2scnc2C)C1=O (centres undefined) | 0.188 | –
Cc1cc(C)cc(CN2CCc3nnc(C(NS(C)(=O)=O)C(C)C)n3CC2)c1 (centres undefined) | -0.82 | –
O=C(CNS(=O)(=O)c1cccc(C(F)(F)F)c1)Nc1ccccc1F | – | 10 µM (active)
O=C(C(=O)N1CCOc2ccc(CN3CCN(Cc4ccccn4)CC3)cc2C1)c1ccccc1 | 0.0595 | –
CCOC(=O)c1ccc(NC(=O)c2csc3c2CCCCC3)cc1 | 3.73 | –
Cn1nccc1C(=O)NCC1CCC2(CCN(Cc3c(O)ccc4ccccc34)CC2)O1 (centres undefined) | -0.145 | –
Oc1c(Cl)cc(Cl)c(Cl)c1Cc1c(O)c(Cl)cc(Cl)c1Cl | – | 2.82 µM (active)
COc1ccccc1C1CN(CCNC(=O)C2=CCCC2)Cc2ccccc2O1 (centres undefined) | 2.63 | –
O=C(N/N=C/c1cccc2cccnc12)[C@H]1C[C@@H]1c1ccccc1 | -0.0622 | –
COc1ccccc1CNc1ncncc1-c1cccnc1 | -0.566 | –
Cc1ccc(NC(=O)CCCNC(=O)c2ccc(Cl)cc2)cc1S(=O)(=O)N1CCCCC1 | 2.17 | –
CC1(C)Cc2ccccc2-c2c[nH]c(=O)n21 | -0.443 | –
COCCN1CCN(C(=O)c2sc3ncnc(NCC4CCCO4)c3c2C)CC1 (centres undefined) | 0.389 | –
Cc1cnc(-n2ncc(C(=O)N3CCN(C(C)C)CC3)c2-c2ccco2)nc1-c1ccc(F)cc1 | 1.72 | –
CC(=O)c1ccc(NC(=O)CSc2nnc(NC(=O)Nc3ccccc3)s2)cc1 | -0.057 | –
